Results reported in the supplement of paper PMC8726507.

The compounds below were run on Plasmodium falciparum NF54-HGL (transmission to Anopheles stephensi) (assay: percentage of barcode signal found in uninfected mosquitoes (transmission-blocking activity); higher = stronger blocking of transmission to mosquito, active = 80 or more). Details: 10 µM; gametocyte preincubation time 24 h; readout time post-feed 8 days.
Procedure: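 The mixture was fed to Anopheles stephensi in 96-well plates as blood meals tagged with DNA-barcoded Asaia bacteria. Eight days later, mosquitoes were classed infected or uninfected by luminescence (mean + 5 SD of unfed controls). Barcodes were quantified by Luminex MagPlex-TAG in the pooled uninfected and infected Asaia cultures, background-corrected, and the score is % of barcode signal in uninfected mosquitoes = 100*Iu/(Iu+Ii).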

Row | SMILES | percentage of barcode signal found in uninfected mosquitoes
1 | NCCCC(N)(C(=O)O)C(F)F (configuration not stated) | 37.7% (inactive)
2 | COc1cccc(-n2nnnc2S(=O)(=O)Cc2ccccc2)c1 | 90.4% (active)
3 | CNC(=O)c1cc(S(=O)(=O)N2CCN(c3ccccn3)CC2)cs1 | 37.8% (inactive)
4 | CCCn1c(CNc2ccccc2O)nc2ccccc21 | 34.7% (inactive)
5 | CN1CCN(c2nccc3nc(-c4ccc(F)c(F)c4)[nH]c23)CC1 | 97.2% (active)
6 | N#Cc1ccc(-c2cnc(N)c(-c3ccc(C(N)=O)cc3)n2)cc1 | 69.6% (inactive)
7 | CC(C)(C)C1CCC(CC2=C(O)C(=O)c3ccccc3C2=O)CC1 (configuration not stated) | 83.7% (active)
8 | COC(=O)c1ccc(F)cc1NS(=O)(=O)c1cccc(-c2cnn(Cc3ccccc3)c2)c1 | 31.1% (inactive)
9 | Cn1ncc2c(N3CCOCC3)nc(NCCc3c[nH]c4ccccc34)nc21 | 64.2% (inactive)
10 | Nc1ncnc2c1ncn2[C@@H]1O[C@H](COS(=O)(=O)NC(=O)c2ccccc2O)[C@@H](O)[C@H]1O | -0.124% (inactive)
11 | CS(=O)(=O)N1CCC(CCn2nc(Cc3cccc4ccccc34)c3c(N)ncnc32)CC1 | 45.3% (inactive)
12 | CC(C)(C)OC(=O)N1CCN(c2nccc(-c3ccc(-c4ccc(Cl)cc4)s3)n2)CC1 | 20.6% (inactive)
13 | CC1=Nc2ccc(Cl)cc2C(O)(c2ccc(C)cc2)N1CCN1CCCCC1 (configuration not stated) | 83.9% (active)
14 | CCc1cc(=O)n(C)c(SC(C)C(=O)Nc2ccc(F)cc2)n1 (configuration not stated) | 48.5% (inactive)
15 | Cc1cccc(Cn2ccc(NC(=O)c3ccc4c(c3)OCO4)n2)c1 | 42.9% (inactive)
16 | O=C(NCc1ccco1)N1CCN(Cc2ccc(Cl)s2)CC1 | 0.794% (inactive)
17 | CCCCc1ccc(NC(=O)Nc2ccc(O[C@H]3CCCC[C@@H]3N(C)c3ccccc3)c(F)c2)cc1 | 28.1% (inactive)

Same assay, conditions: 20 µM; gametocyte preincubation time 24 h; readout time post-feed 8 days

Row | SMILES | percentage of barcode signal found in uninfected mosquitoes
18 | CCNC(=O)C(C)Nc1nc(-c2cccnc2)nc2sc(C)c(C)c12 (configuration not stated) | 11.5% (inactive)
19 | CCCn1c(NC(=O)c2ccc3ccccc3n2)nc2ccccc21 | 56.6% (inactive)
20 | Clc1cccc(CO[C@H]2CCc3ccccc3[C@@H]2n2ccnn2)c1 | -1.12% (inactive)
21 | CCCc1ccc(S(=O)(=O)Nc2ccc(CN3CCN(CC4CC4)CC3)cc2)cc1 | 9.2% (inactive)
22 | CC(C)(C)c1cnc(NC(=O)c2ccccc2O)s1 | 21.3% (inactive)
23 | COc1ccc(-c2cnc3cnc(-c4cccc(OC(C)C)c4)cn23)cc1 | -0.618% (inactive)
24 | Cc1ccc2[nH]c(C3CCCNC3)c(-c3ccncc3)c2c1 (configuration not stated) | 79.4% (inactive)
25 | CN1CCCN(C(c2ccccc2)c2ccc(Cl)cc2)CC1 (configuration not stated) | 25.1% (inactive)
26 | c1cncc(NCc2ccc(-c3cc4ccncc4cc3OC3CCNCC3)s2)c1 | 99.4% (active)
27 | Cn1ccnc1CNCCS(=O)(=O)c1cccc(Nc2ccc(-c3cccc(F)c3)cn2)c1 | 0.967% (inactive)
28 | CN1CCN(S(=O)(=O)c2ccc(-c3ccc4c(Nc5ncc(Cl)cn5)ccnc4c3)cc2)CC1 | 50.8% (inactive)
29 | O=C(Nc1c(O)cccc1-c1nc2c(C(=O)O)cccc2o1)c1cc(-c2ccccc2)on1 | 20.8% (inactive)
30 | Clc1ccc(-n2cc(COc3ccnc4ccccc34)nn2)cc1 | 34.4% (inactive)
31 | O=C(CN1CCOCC1)Nc1ccc2ncnc(Nc3ccc(OCc4cccc(F)c4)c(Cl)c3)c2c1 | 1.6% (inactive)
32 | CC(=O)N1CCc2cc3nc(C)cc(C)c3cc21 | 5.33% (inactive)
33 | CCc1ccc(C(NCc2nc(N)nc(N(C)C)n2)C(C)C)cc1 (configuration not stated) | 54.2% (inactive)
34 | FC(F)(F)c1cc(NCCc2ccccc2)nc(-c2ccccn2)n1 | 62.2% (inactive)
35 | COc1cc(C(F)(F)F)nc2ccc(C)c(N)c12 | -0.0386% (inactive)
36 | Cc1cc(OCC(=O)NCc2ccccc2)c2cc(Br)ccc2n1 | 0.13% (inactive)
37 | c1ccc(-c2nc(NC3CCCCC3)cc(C3CC3)n2)nc1 | 99.2% (active)
